Only a selection was taken, and hits are over-represented in it overall.
APEX1 inh: qHTS Assay for Inhibitors of the Human Apurinic/apyrimidinic Endonuclease 1 (APE1); DNA repair nuclease/redox regulator APEX1 (Homo sapiens), P27695; recombinant APE1, TAMRA/BHQ-2 abasic DNA cleavage fluorescence; Potency, µM (series often up to 65.8 µM), for inactives: at the highest dose activity change, negative = inhibition, actives largely listed as inhibitors; 350,000 tested, 0.35% active;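 further: plate controls were vehicle for no effect and reference inhibitor for full effect; nearly all actives have a fitted effect of over 55% in size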
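Incision of a quenched TAMRA/BHQ-2 THF abasic-site duplex (50 nM) by 0.75 nM APE1, after 15 min compound preincubation, measured as fluorescence increase over three 60 s reads. Values normalized to buffer, DMSO and NSC13755 control wells.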
L3MBTL1 block: qHTS Assay for the Inhibitors of L3MBTL1 | Lethal(3)malignant brain tumor-like protein 1 (Homo sapiens), Q9Y468 | AlphaScreen L3MBTL1–H3K9me1 peptide binding | 230,000 tested, 0.66% active | Potency, µM (titrated, usually from 57.1 µM), for inactives: top-dose activity, negative = inhibition, usual class: inhibitors; further: nearly all actives have a fitted effect of over 60% in size
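L3MBTL1 50 nM + b-AHA-H3(1-15)K9me1 75 nM, 30 min RT; compound added, 30 min RT; streptavidin donor/Ni-chelate acceptor beads 10 ug/mL each final, 30 min RT dark; AlphaScreen read.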
GoLoco inh red: qHTS Assay for Inhibitors of RGS12 GoLoco Motif Activity (Red Fluorophore); Guanine nucleotide-binding protein G(i) subunit alpha-1 (Homo sapiens), P63096; Gai1:RGS12 GoLoco peptide FP, rhodamine, 10 min; Potency, µM (top dose mostly 61.6 µM), without a hit: at the top dose activity, negative = inhibition, most hits filed as inhibitors; 230,000 tested, 0.44% active; active means well fitted inhibition curve with a large enough effect, not every such curve was filed as active; inactive means no such curve, though single readings can be large or run the other way; further: nearly all actives have a fitted effect of over 30% in size
BLM inh: qHTS Assay for Inhibitors of Bloom's syndrome helicase (BLM) | RecQ-like DNA helicase BLM (Homo sapiens), P54132 | recombinant BLM DNA unwinding, fluorescence dequenching | Potency, µM (titrated, usually from 56.1 µM), inactives show at the top dose activity change, negative = inhibition, actives largely listed as inhibitors | 350,000 tested, 0.2% active | AID 2528, 2010;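 further: plate controls were vehicle for no effect and no enzyme for full effect; nearly all actives have a fitted effect of over 35% in size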
Target sequence (P54132 whole entry, looked up): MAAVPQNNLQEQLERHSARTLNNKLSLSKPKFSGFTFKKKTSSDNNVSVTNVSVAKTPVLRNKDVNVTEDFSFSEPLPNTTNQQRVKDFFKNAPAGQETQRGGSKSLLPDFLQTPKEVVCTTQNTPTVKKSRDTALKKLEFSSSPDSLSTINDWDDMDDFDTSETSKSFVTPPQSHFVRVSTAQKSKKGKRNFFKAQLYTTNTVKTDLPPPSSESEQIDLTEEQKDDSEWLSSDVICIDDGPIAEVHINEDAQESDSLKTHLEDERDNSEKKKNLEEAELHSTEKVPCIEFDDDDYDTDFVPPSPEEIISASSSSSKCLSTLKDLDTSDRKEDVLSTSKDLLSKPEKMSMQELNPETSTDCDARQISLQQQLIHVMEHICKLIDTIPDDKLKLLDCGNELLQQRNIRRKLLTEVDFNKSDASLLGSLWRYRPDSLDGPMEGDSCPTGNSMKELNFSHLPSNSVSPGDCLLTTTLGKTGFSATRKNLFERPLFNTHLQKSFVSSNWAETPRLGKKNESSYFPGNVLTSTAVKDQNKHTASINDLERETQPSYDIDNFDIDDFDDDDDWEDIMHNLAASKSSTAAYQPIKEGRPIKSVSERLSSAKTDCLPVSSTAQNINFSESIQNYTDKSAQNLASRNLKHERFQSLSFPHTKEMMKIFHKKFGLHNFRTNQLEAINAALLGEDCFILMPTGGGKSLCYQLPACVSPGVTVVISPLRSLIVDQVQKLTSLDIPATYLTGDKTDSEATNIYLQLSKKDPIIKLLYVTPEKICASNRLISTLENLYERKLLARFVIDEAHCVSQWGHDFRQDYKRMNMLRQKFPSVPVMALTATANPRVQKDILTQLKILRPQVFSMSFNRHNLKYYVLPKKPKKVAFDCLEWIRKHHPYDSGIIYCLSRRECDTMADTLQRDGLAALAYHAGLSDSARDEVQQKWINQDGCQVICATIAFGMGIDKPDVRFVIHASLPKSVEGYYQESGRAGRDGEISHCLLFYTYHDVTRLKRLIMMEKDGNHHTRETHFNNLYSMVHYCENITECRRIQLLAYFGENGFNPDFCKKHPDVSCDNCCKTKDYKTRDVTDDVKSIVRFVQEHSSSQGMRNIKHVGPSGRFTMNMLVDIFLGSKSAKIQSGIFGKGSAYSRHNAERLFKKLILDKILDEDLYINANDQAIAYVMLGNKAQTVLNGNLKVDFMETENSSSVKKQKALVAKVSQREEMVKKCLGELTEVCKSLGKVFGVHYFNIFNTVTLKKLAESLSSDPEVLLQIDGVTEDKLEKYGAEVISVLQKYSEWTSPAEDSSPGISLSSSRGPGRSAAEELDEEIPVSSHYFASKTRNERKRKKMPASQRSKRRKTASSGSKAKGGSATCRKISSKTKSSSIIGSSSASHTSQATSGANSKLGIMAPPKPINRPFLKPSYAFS
RECQ1 inh: qHTS Assay for Inhibitors of RecQ-Like Dna Helicase 1 (RECQ1); ATP-dependent DNA helicase Q1 (Homo sapiens), P46063; RECQ1 DNA unwinding, red fluorescence kinetic read; Potency, µM (doses to about 57.3 µM), without a hit: at the top dose activity, negative = inhibition, most hits filed as inhibitors; 240,000 tested, 0.54% active;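 further: plate controls were vehicle for no effect and no enzyme for full effect; nearly all actives have a fitted effect of over 30% in size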
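50 nM RECQ1T1 preincubated 15 min with compound in Tris pH 8.0 buffer with MgCl2, DTT, Tween-20 and 2.5 ug/ml poly(dI-dC); started with 200 nM TAMRA/BHQ-2 forked duplex and 2 mM ATP. Unwinding read as fluorescence (525/598 nm), two reads 2 h apart.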
KDM4E inh: qHTS Assay for Inhibitors of Human Jumonji Domain Containing 2E (JMJD2E); AID 2147, 2009; 230,000 tested, 1.6% active; Potency, µM (series often up to 57.1 µM), for the others: at the top dose activity change, negative = inhibition, hits mostly inhibitors; JMJD2E catalytic domain, FDH-coupled NADH fluorescence (FDH is formaldehyde dehydrogenase);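 further: 0% = wells with enzyme and -100% = buffer wells without enzyme; nearly all actives have a fitted effect of over 50% in size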
Starred values were filed as active, the others as inactive; [ ] = remark or other dose. Unless noted, the call rests on the fitted dose curve; in most records, active means well fitted curve in the direction sought with a large enough effect; inconclusive means small, poorly fitted or top-dose-only effect, or another doubt; inactive means no such curve, though single readings can be large; an effect the other way counts as inactive or inconclusive. Unless noted, on the % scale 0 is the no-effect control and ±100 the full control effect; potency means the concentration at half of the fitted maximal effect.

How did Cc1ccccc1-n1sc2cc(F)ccc2c1=O do in these assays?
APEX1 inh: 0%; GoLoco inh red: 28µM*; BLM inh: 1%; RECQ1 inh: -2%; KDM4E inh: 11µM*

What do the screens show for `Cc1cc(C)n(CCc2nc(-c3cccs3)cs2)n1`?
APEX1 inh: 2%; L3MBTL1 block: 8%; GoLoco inh red: -4%; BLM inh: 3%; RECQ1 inh: -2%; KDM4E inh: -6%

Results for CCSC1=NC(=O)/C(=C2/C=Cc3ccccc3N2CC)S1 ?
APEX1 inh: 1%; GoLoco inh red: 1.3µM*; BLM inh: -4%; RECQ1 inh: -5%; KDM4E inh: -5%

What do the screens show for `C[C@@H](CCc1ccc(O)cc1)NCCc1ccc(O)c(O)c1`?
APEX1 inh: -1%; GoLoco inh red: 4%; BLM inh: 2%; RECQ1 inh: -5%; KDM4E inh: 20µM*

Results for CCCCCCCCCCCCCCOc1ccc(C(=O)O)o1 ?
APEX1 inh: 25µM*; BLM inh: -24%; RECQ1 inh: -5%

Results for Cn1c2cc(B(O)O)sc2c2cnn(Cc3ccc(F)cc3F)c(=O)c21 ?
APEX1 inh: 13µM*; L3MBTL1 block: -1%

How did CN(C)c1nccc(N(Cc2ccccc2)Cc2ccccc2)c1C#N do in these assays?
APEX1 inh: -7%; L3MBTL1 block: 23%; GoLoco inh red: -2%; BLM inh: 0%; RECQ1 inh: inactive; KDM4E inh: inconclusive

Results for CCCCCn1c(=N)n(CC(O)COc2ccccc2OC)c2ccccc21 (stereo not drawn) ?
APEX1 inh: -1%; L3MBTL1 block: 5µM*; GoLoco inh red: 0%; BLM inh: 1%; RECQ1 inh: 7%; KDM4E inh: -6%

Results for O=C(CCCOc1ccccc1)N1CCN(S(=O)(=O)c2ccc(Cl)cc2)CC1 ?
APEX1 inh: 20%; L3MBTL1 block: 31%

Results for Cc1cccc(NC(=O)CSc2nnc(-c3ccco3)c(-c3ccco3)n2)c1 ?
APEX1 inh: inconclusive; L3MBTL1 block: inconclusive; GoLoco inh red: -4%; BLM inh: inconclusive; RECQ1 inh: -20%; KDM4E inh: -19%

How did COc1ccc(/C=C2\SC(=O)NC2=S)cc1OC do in these assays?
APEX1 inh: inconclusive; L3MBTL1 block: -11%; GoLoco inh red: 38%; BLM inh: -18%; RECQ1 inh: 32µM*; KDM4E inh: -28%

What do the screens show for `Nc1nonc1-c1nc2ccccc2n1CC(=O)Nc1cccc(Cl)c1Cl`?
BLM inh: -2%

How did O=C1c2ccccc2C(=O)C1(O)O do in these assays?
APEX1 inh: inconclusive; L3MBTL1 block: inconclusive; GoLoco inh red: 6%; RECQ1 inh: 32µM*

How did CCOC(=O)CCN1C(=O)[C@H]2[C@H]3[C@H](O)[C@H](O)C/C(=N/NC(=O)OCc4ccccc4)[C@@H]3CC[C@@H]2C1=O do in these assays?
APEX1 inh: inconclusive; BLM inh: 0%[12.4 µM]; RECQ1 inh: 3%[11.5 µM]

Results for COc1ccc(/C=C/C(=O)c2ccc(OC)cc2OC)cc1 ?
APEX1 inh: -3%; L3MBTL1 block: -5%; GoLoco inh red: 1%; BLM inh: -4%; RECQ1 inh: -11%; KDM4E inh: -16%

What do the screens show for `CC1=C(C#N)C(=O)NC(=O)/C1=C\c1ccc(-c2cc(C)c(C)cc2[N+](=O)[O-])o1`?
APEX1 inh: -8%; L3MBTL1 block: inconclusive; GoLoco inh red: 0%; BLM inh: -19%; RECQ1 inh: -6%; KDM4E inh: 25µM*

How did C=CCN1CCc2c(cc(O)c(O)c2Br)[C@@H](c2ccccc2)C1 do in these assays?
APEX1 inh: -3%; GoLoco inh red: 7%; RECQ1 inh: -13%; KDM4E inh: 14µM*

Results for CCc1cc2c(nc1CC)CCN(CC/C(C)=N/OC[C@H]1O[C@H](c3ccccc3)C=C[C@@H]1Oc1ccc(OC)cc1)C2 ?
APEX1 inh: 23%[12.4 µM]; L3MBTL1 block: -1%; GoLoco inh red: 63%; BLM inh: 3%[12.4 µM]; RECQ1 inh: -6%[11.5 µM]; KDM4E inh: 35µM*

How did CCCCCCCCCCCCCCCC(=O)OC[C@H](O)[C@H]1OC(=O)C(O)=C1O do in these assays?
APEX1 inh: 8.9µM*

How did ICCc1ccccc1 do in these assays?
APEX1 inh: 4%; GoLoco inh red: 3.2µM*; RECQ1 inh: 1%

Results for O=C(/C(=N/N=C/c1ccc(O)c(O)c1O)c1ccccc1)c1ccccc1 ?
APEX1 inh: 5%; L3MBTL1 block: 20µM*; GoLoco inh red: 7%; BLM inh: inconclusive; RECQ1 inh: 3%; KDM4E inh: 1%

Results for CC1Cc2cc(S(=O)(=O)CCC(=O)Nc3ccc(Cl)cc3F)ccc2N1C(=O)C1CC1 (stereo not drawn) ?
BLM inh: 0%

What do the screens show for `Cc1ccccc1-c1noc(-c2ccc(N3CCCCC3)c([N+](=O)[O-])c2)n1`?
BLM inh: -1%

What do the screens show for `CCOC(=O)c1cc2c(=O)n3ccccc3nc2n(Cc2ccco2)c1=NC(=O)c1cccc(OC)c1`?
APEX1 inh: -9%; L3MBTL1 block: 0%; GoLoco inh red: 94%; BLM inh: inconclusive; RECQ1 inh: -10%; KDM4E inh: inconclusive

What do the screens show for `CCOC(=O)c1cc(-c2ccccc2)n(CC(=O)Nc2ccc(CC)cc2)c1C`?
BLM inh: -1%
